Where a name gives a salt, the structure may show the parent alone.
test system: Staphylococcus aureus MW2 delta-mecA (mecA-); test: normalized GFP fluorescence (growth of mecA- strain) (fraction of control range); higher = more growth of mecA- strain; details: compound concentration: 150 uM; cefoxitin: subinhibitory; fluorescent label: GFP
Method in brief: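 Pre-induced S. aureus MW2 mecA+ (DsRed) and ΔmecA (GFP) cells were mixed 1:1 in LB with a daily-set subinhibitory cefoxitin dose. They were dispensed at 5 µL/well onto 150 μM compound (1.5% DMSO) in 1536-well plates, single replicate. Growth was 20 h at 37 °C, 90% humidity, unshaken, and DsRed (540/590) and GFP (485/520) were then read. Each channel was scaled per plate between the medians of the single-strain controls. Plates with high No Treatment ratios and rows with DsRed/GFP >10 were excluded.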

| Structure (SMILES) | normalized GFP fluorescence |
| --- | --- |
| N[C@@H](Cc1cc(I)c(Oc2cc(I)c(O)c(I)c2)c(I)c1)C(=O)O | 0.297 |
| CN(C/C=C/C#CC(C)(C)C)Cc1cccc2ccccc12 [Terbinafine hydrochloride (Lamisil)] | 0.111 |
| C#Cc1cccc(Nc2ncnc3cc4c(cc23)OCCOCCOCCO4)c1 [Icotinib] | 0.488 |
| CNC[C@H](O)c1ccc(O)c(O)c1 | 0.95 |
| CCCC1O[C@@H]2C[C@H]3[C@@H]4CCC5=CC(=O)C=C[C@]5(C)[C@H]4[C@@H](O)C[C@]3(C)[C@]2(C(=O)CO)O1 (some centres undefined) | 0.226 |
| O=C1CCc2ccc(OCCCCN3CCN(c4cccc(Cl)c4Cl)CC3)cc2N1 | 0.0969 |
| CN1CCCN=C1/C=C/c1cccc(O)c1 | 0.279 |
| O=C1CCc2cc(OCCCCc3nnnn3C3CCCCC3)ccc2N1 | 0.533 |
| OCCN(CCO)c1nc(N2CCCCC2)c2nc(N(CCO)CCO)nc(N3CCCCC3)c2n1 | 0.523 |
| Cc1nnc(C(=O)NC(C)(C)c2nc(C(=O)NCc3ccc(F)cc3)c(O)c(=O)n2C)o1 [Raltegravir (MK-0518)] | 0.051 |
| Oc1ncnc2[nH]ncc12 | 0.524 |
| Cn1ncnc1[C@H]1c2n[nH]c(=O)c3cc(F)cc(c23)N[C@@H]1c1ccc(F)cc1 [Talazoparib (BMN 673)] | 0.42 |
| CCCNS(=O)(=O)Nc1ncnc(OCCOc2ncc(Br)cn2)c1-c1ccc(Br)cc1 [Macitentan] | 0.0399 |
| CCCc1nc2c(C)cc(-c3nc4ccccc4n3C)cc2n1Cc1ccc(-c2ccccc2C(=O)O)cc1 | 0.106 |
| Cc1cc(CC(=O)O)n(C)c1C(=O)c1ccc(Cl)cc1 | 0.288 |
| COCCOC(=O)C1=C(C)NC(C)=C(C(=O)OC(C)C)C1c1cccc([N+](=O)[O-])c1 (centres undefined) | 0.032 |
| CN(C)c1nc(N(C)C)nc(N(C)C)n1 | 0.159 |
| CN(C)CCOc1ccc(/C(=C(/CCCl)c2ccccc2)c2ccccc2)cc1 | 0.000588 |
| CCC(C)CCCCC(=O)NC(CCN)C(=O)NC(C(=O)NC(CCN)C(=O)NC1CCNC(=O)C(C(C)O)NC(=O)C(CCN)NC(=O)C(CCN)NC(=O)C(CC(C)C)NC(=O)C(Cc2ccccc2)NC(=O)C(CCN)NC1=O)C(C)O (centres undefined) | 0.159 |
| CC(C)(C)NCC(O)COc1cccc2c1CCC(=O)N2 (centres undefined) | 0.243 |

| Structure (SMILES) | normalized GFP fluorescence |
| --- | --- |
| COC(=O)Nc1nc2cc(Sc3ccccc3)ccc2[nH]1 | 0.378 |
| N#Cc1ccc2[nH]cc(CCCCN3CCN(c4ccc5oc(C(N)=O)cc5c4)CC3)c2c1 | 0.0415 |
| CCCCC1C(=O)N(c2ccccc2)N(c2ccc(O)cc2)C1=O (centres undefined) | -0.0111 |
| CN1CC(=O)N2[C@H](c3ccc4c(c3)OCO4)c3[nH]c4ccccc4c3C[C@@H]2C1=O | 0.112 |
| c1cc(CN2CCCNCCNCCCNCC2)ccc1CN1CCCNCCNCCCNCC1 [Plerixafor] | 0.396 |
| Clc1ccc(COC(Cn2ccnc2)c2ccc(Cl)cc2Cl)cc1 (centres undefined) [Econazole nitrate (Spectazole)] | -0.00195 |
| COc1ccc(O)cc1 | 0.353 |
| COc1ccc2c(c1)C(=O)N(CCc1ccc(S(=O)(=O)NC(=O)NC3CCCCC3)cc1)C(=O)C2(C)C [Gliquidone] | 0.017 |
| NC(=O)c1cn(Cc2c(F)cccc2F)nn1 [Rufinamide (Banzel)] | 0.199 |
| NS(=O)(=O)c1cc2c(cc1Cl)NCNS2(=O)=O | 0.562 |
| CC1(C)S[C@@H]2[C@H](NC(=O)[C@H](C(=O)O)c3ccsc3)C(=O)N2[C@H]1C(=O)O | 0.468 |
| COc1cc(C)c(/C=C/C(C)=C/C=C/C(C)=C/C(=O)O)c(C)c1C [Acitretin] | 0.0102 |
| CN(c1nccc(=O)[nH]1)C1CCN(c2nc3ccccc3n2Cc2ccc(F)cc2)CC1 [Mizolastine (Mizollen)] | 0.387 |
| CN(C)CCCN1c2ccccc2Sc2ccccc21 | -0.00898 |
| Cc1cc(C(C)(C)C)c(O)c(C)c1CC1=NCCN1 [Oxymetazoline hydrochloride] | 0.135 |
| C=C[C@H]1CN2CC[C@H]1C[C@H]2[C@H](O)c1ccnc2ccc(OC)cc12 | 0.628 |
| CC(C)(C)NCC(O)c1cc(O)cc(O)c1 (centres undefined) | 0.587 |
| C[C@@H]1C[C@H]2[C@@H]3CCC4=CC(=O)C=C[C@]4(C)[C@@]3(F)[C@@H](O)C[C@]2(C)[C@@]1(O)C(=O)CO | 0.309 |
| CN[C@@H]1[C@@H](O)[C@@H](O[C@@H]2[C@@H](O)[C@H](O[C@H]3OC(CN)=CC[C@H]3N)[C@@H](N)C[C@H]2N)OC[C@]1(C)O | 0.511 |

From the supplement of paper PMC7695840
